The record followed here is PMC7862700, “An all-to-all approach to the identification of sequence-specific readers for epigenetic DNA modifications on cytosine”.

Common to all, as to assay: DAPPL (digital affinity profiling via proximity ligation, sequencing); 10 mM Tris-HCl pH 7.5, 50 mM NaCl, 1 mM DTT, 4% glycerol, room temperature, 30 min; GST-TFs on glutathione beads, 16-mer random dsDNA library, 0.1% formaldehyde crosslink after washing; high values mean tight binding
Test [1] deals with T1, FEV (Homo sapiens, UniProt Q99581 1-238).
T1 sequence: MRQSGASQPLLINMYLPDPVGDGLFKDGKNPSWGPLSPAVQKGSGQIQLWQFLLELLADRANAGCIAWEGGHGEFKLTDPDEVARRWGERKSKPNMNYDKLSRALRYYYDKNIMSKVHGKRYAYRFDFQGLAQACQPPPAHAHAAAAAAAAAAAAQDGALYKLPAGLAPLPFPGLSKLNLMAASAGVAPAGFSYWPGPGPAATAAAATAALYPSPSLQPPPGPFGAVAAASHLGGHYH
The settings on record: protein: recombinant; tags: N-terminal GST; dsDNA, one strand shown. The method in brief: (§1)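 Beads coated with glutathione captured GST-fused human transcription factors that had been expressed in yeast, and the factors were then given DNA barcodes and pooled with a tag-only sample. The pools were incubated with 200 nmole of a random double-stranded 16-mer DNA library in Tris/NaCl/DTT/glycerol buffer for 30 min at room temperature, washed, crosslinked with 0.1% formaldehyde and proximity-ligated with BsaI/T4 ligase at 37 °C for 1 h. PCR amplification and Illumina NextSeq500 sequencing came last. Binding signal is each hexamer's read frequency for a factor divided by its frequency for the tag-only sample.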

Test [2] concerns the target ETV5 (Homo sapiens, UniProt P41161 1-510). Particulars: protein: recombinant; tags: N-terminal GST; dsDNA, one strand shown. In short, it runs like this: as §1
Test [3] concerns the target HSF1 (Homo sapiens, UniProt Q00613 1-529). Particulars: protein: recombinant; tags: N-terminal GST; chain copies: 3; dsDNA, one strand shown. In short, it runs like this: as §1
In test [4] the target is T2, SPIC (Homo sapiens, UniProt Q8N5J4 1-248).
T2 sequence: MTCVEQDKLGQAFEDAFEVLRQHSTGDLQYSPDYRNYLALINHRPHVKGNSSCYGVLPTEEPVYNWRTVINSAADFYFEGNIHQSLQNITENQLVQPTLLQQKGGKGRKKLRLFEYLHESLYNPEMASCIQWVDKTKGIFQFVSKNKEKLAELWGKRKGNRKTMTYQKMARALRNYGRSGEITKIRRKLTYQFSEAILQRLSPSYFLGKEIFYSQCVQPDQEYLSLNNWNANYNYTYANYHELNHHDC
The settings on record: protein: recombinant; tags: N-terminal GST; dsDNA, one strand shown. In short, it runs like this:
as §1

Test [5] deals with ELF4 (Homo sapiens, UniProt Q99607 1-663). The settings on record: protein: recombinant; tags: N-terminal GST; dsDNA, one strand shown. The method in brief: as §1
ELF4, sequence (Q99607 whole entry): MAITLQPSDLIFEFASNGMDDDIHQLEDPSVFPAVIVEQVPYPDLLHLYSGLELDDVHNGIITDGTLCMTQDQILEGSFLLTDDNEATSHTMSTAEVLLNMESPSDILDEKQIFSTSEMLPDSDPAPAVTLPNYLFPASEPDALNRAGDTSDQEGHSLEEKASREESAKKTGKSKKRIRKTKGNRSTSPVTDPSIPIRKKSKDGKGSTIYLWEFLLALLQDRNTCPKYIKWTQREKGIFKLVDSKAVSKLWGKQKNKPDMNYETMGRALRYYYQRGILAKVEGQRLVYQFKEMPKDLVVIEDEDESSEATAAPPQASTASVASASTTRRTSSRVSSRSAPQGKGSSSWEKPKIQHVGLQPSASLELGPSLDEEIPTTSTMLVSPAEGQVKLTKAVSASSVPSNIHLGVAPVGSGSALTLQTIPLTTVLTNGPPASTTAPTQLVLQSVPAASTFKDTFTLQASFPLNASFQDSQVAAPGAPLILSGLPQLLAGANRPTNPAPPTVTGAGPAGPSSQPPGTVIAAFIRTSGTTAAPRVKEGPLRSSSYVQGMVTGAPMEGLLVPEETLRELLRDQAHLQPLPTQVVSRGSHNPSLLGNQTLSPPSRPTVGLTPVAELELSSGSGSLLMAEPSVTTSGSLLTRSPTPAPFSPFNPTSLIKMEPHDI
Test [6] concerns the target T3, ELK4 (Homo sapiens, UniProt P28324-2 1-405).
T3 sequence: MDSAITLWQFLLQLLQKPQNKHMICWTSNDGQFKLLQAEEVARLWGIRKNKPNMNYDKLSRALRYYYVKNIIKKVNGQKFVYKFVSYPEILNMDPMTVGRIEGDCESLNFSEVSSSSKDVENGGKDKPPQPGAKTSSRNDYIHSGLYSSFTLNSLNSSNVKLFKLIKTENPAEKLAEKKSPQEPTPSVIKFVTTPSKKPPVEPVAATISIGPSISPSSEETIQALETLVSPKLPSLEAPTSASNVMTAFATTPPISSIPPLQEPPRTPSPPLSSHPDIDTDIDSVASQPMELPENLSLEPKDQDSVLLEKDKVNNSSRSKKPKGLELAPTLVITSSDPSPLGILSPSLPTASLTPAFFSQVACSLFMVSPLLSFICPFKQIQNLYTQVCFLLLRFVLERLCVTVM
Particulars: protein: recombinant; tags: N-terminal GST; dsDNA, one strand shown. In short, it runs like this: as §1

Test [7] concerns the target T4, ETV2 (Homo sapiens, UniProt O00321 1-342).
T4 sequence: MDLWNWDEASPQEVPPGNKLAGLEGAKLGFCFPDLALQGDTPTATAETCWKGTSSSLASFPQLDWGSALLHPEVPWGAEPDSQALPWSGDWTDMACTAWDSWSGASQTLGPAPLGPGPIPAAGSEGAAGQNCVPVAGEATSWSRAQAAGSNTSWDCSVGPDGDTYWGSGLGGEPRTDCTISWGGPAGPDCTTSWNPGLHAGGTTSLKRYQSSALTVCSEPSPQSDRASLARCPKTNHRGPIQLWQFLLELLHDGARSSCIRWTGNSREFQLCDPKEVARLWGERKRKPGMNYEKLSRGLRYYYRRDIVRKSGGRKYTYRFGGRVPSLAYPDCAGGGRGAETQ
Particulars: protein: recombinant; tags: N-terminal GST; dsDNA, one strand shown. In short, it runs like this:
as §1

The target in test [8] is T5, ELF3 (Homo sapiens, UniProt P78545 1-371).
T5 sequence: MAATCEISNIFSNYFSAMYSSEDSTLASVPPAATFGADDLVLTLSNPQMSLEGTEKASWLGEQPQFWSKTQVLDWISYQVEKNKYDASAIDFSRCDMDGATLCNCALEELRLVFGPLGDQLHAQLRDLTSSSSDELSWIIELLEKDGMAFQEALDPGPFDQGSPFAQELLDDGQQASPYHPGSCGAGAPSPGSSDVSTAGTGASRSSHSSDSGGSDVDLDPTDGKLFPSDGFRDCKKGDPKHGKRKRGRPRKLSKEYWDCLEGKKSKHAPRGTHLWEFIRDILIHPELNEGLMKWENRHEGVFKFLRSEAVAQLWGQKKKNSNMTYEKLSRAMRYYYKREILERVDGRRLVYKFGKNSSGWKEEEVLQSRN
The settings on record: protein: recombinant; tags: N-terminal GST; dsDNA, one strand shown. In short, it runs like this:
as §1

Test [9] has as its target CRX (Homo sapiens, UniProt O43186 1-299). Particulars: protein: recombinant; tags: N-terminal GST; dsDNA, one strand shown. The method in brief:
as §1

For test [10], the target named is ETV1 (Homo sapiens, UniProt P50549 1-477). Particulars: protein: recombinant; tags: N-terminal GST; dsDNA, one strand shown. The method in brief:
as §1

In test [11] the target is T6, ERF (Homo sapiens, UniProt P50548 1-548).
T6 sequence: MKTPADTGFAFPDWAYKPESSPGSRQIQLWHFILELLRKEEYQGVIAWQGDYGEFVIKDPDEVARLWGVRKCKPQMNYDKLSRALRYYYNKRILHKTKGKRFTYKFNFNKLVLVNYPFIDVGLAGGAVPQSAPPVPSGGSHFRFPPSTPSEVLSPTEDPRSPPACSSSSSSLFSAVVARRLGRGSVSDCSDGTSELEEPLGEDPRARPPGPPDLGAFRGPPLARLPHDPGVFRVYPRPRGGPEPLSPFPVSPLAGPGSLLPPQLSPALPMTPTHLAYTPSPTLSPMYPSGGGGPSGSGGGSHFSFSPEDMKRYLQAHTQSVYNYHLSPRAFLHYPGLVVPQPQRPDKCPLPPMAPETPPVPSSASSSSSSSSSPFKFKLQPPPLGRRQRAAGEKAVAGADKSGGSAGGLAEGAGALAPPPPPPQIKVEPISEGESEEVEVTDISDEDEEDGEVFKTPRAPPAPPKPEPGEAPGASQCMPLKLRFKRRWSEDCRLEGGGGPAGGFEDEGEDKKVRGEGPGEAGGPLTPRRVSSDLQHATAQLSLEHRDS
The settings on record: protein: recombinant; tags: N-terminal GST; dsDNA, one strand shown. In short, it runs like this: as §1

Test [12] addresses T7, ETV3L (Homo sapiens, UniProt Q6ZN32 1-361).
T7 sequence: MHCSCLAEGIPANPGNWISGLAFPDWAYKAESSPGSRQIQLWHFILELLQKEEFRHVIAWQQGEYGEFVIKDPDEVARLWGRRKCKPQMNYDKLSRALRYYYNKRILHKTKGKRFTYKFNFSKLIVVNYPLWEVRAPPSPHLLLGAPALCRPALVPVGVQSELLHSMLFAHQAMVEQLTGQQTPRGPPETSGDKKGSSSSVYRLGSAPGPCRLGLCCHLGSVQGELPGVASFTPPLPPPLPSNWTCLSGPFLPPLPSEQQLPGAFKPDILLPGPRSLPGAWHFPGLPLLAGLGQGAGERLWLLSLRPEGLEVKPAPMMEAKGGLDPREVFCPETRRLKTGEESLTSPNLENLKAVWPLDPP
Particulars: protein: recombinant; tags: N-terminal GST; dsDNA, one strand shown. In short, it runs like this:
as §1

Test [13] deals with T8, ETS2 (Homo sapiens, UniProt P15036 1-469).
T8 sequence: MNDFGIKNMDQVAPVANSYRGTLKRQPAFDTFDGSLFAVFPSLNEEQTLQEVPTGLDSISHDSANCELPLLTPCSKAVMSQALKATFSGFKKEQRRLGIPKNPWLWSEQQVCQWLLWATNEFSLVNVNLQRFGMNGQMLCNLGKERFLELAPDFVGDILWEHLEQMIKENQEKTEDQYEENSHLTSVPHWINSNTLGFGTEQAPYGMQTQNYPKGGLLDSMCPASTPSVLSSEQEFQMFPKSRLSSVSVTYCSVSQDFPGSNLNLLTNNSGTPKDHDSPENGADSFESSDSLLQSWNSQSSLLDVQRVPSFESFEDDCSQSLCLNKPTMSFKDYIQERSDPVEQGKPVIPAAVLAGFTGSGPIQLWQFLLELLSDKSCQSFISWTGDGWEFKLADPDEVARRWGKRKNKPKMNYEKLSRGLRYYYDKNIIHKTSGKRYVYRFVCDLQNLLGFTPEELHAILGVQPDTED
Particulars: protein: recombinant; tags: N-terminal GST; dsDNA, one strand shown. In short, it runs like this: as §1

In test [14] the target is T9, SPDEF (Homo sapiens, UniProt O95238 1-335).
T9 sequence: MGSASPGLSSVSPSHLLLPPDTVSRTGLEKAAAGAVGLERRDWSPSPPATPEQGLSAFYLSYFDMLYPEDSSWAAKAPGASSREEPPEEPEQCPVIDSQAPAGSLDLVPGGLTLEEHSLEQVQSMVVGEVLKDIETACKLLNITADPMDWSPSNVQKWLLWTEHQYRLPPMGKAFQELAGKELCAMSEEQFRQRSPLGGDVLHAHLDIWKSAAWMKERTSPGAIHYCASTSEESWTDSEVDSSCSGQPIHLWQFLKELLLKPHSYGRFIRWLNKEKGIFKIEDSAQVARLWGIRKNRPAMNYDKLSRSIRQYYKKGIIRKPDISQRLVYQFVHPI
Particulars: protein: recombinant; tags: N-terminal GST; dsDNA, one strand shown. In short, it runs like this: as §1

Test [15] concerns the target T10, ETV7 (Homo sapiens, UniProt Q9Y603 1-341).
T10 sequence: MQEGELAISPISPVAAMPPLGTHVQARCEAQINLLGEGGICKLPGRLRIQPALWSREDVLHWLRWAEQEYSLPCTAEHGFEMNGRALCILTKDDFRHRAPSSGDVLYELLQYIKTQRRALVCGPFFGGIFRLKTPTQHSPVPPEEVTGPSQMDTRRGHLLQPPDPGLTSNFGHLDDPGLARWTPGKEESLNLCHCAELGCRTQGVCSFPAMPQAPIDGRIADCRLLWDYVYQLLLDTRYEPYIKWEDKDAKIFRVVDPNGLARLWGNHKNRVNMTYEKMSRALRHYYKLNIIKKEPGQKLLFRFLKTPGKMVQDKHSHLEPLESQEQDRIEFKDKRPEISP
The settings on record: protein: recombinant; tags: N-terminal GST; dsDNA, one strand shown. The method in brief:
as §1

Test [16] has as its target T11, ELF5 (Homo sapiens, UniProt Q9UKW6-2 1-255).
T11 sequence: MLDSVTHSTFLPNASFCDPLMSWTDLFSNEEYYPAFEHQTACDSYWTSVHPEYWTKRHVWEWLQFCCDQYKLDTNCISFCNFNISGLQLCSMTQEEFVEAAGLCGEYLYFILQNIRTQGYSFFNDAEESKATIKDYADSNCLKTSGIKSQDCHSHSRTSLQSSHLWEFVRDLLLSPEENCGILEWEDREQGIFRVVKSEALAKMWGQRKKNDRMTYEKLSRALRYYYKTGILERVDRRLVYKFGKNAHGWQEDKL
The settings on record: protein: recombinant; tags: N-terminal GST; dsDNA, one strand shown. In short, it runs like this:
as §1

Test [17] deals with T12, ETV3 (Homo sapiens, UniProt P41162-2 1-143).
T12 sequence: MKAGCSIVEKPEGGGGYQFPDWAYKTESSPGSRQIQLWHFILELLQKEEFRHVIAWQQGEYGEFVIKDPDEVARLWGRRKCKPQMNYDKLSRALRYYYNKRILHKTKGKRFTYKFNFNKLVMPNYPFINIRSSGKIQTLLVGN
The settings on record: protein: recombinant; tags: N-terminal GST; dsDNA, one strand shown. In short, it runs like this:
as §1

The target of test [18] is ETV6 (Homo sapiens, UniProt P41212 1-452). Particulars: protein: recombinant; tags: N-terminal GST; dsDNA, one strand shown. In short, it runs like this: as §1
ETV6, sequence (P41212 whole entry): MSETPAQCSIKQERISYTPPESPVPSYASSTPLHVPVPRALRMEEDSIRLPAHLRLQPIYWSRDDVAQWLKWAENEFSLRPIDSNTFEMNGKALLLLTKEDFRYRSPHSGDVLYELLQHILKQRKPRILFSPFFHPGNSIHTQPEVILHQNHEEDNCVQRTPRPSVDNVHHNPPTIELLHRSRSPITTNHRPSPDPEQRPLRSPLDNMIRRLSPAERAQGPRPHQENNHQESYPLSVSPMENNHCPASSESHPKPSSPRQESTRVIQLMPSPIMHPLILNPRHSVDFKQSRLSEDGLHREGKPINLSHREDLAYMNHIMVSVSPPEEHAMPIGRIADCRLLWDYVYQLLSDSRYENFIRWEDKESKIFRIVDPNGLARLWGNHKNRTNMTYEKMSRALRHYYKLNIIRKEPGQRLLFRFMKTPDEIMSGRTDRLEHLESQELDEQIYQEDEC

ETV5, sequence (P41161 whole entry): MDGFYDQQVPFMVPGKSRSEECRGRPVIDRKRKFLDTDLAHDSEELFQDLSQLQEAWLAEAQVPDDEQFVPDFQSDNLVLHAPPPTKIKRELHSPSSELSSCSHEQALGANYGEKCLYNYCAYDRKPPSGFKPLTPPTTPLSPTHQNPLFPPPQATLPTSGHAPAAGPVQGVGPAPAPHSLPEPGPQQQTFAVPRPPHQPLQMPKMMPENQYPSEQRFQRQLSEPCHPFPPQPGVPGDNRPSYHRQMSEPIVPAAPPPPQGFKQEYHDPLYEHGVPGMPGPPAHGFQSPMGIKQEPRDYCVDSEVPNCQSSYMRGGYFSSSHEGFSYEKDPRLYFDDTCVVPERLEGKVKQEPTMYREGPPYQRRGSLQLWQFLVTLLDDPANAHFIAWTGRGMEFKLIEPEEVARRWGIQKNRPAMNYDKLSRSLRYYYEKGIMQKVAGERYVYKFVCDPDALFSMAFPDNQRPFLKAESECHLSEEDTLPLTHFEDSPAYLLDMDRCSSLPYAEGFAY
ETV1, sequence (P50549 whole entry): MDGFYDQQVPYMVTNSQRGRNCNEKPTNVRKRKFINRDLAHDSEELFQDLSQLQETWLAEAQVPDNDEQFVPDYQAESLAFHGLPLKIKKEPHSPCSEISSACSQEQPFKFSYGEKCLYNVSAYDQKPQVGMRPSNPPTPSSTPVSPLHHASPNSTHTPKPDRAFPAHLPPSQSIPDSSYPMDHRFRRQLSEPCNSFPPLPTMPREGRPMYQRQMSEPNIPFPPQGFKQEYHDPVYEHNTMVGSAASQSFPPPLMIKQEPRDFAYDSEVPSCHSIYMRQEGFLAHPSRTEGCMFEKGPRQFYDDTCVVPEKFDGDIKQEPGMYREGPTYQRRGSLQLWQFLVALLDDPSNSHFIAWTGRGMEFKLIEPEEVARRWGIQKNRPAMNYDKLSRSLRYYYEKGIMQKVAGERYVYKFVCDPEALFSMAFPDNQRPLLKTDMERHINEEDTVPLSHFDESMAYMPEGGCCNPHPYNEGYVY
HSF1, sequence (Q00613 whole entry): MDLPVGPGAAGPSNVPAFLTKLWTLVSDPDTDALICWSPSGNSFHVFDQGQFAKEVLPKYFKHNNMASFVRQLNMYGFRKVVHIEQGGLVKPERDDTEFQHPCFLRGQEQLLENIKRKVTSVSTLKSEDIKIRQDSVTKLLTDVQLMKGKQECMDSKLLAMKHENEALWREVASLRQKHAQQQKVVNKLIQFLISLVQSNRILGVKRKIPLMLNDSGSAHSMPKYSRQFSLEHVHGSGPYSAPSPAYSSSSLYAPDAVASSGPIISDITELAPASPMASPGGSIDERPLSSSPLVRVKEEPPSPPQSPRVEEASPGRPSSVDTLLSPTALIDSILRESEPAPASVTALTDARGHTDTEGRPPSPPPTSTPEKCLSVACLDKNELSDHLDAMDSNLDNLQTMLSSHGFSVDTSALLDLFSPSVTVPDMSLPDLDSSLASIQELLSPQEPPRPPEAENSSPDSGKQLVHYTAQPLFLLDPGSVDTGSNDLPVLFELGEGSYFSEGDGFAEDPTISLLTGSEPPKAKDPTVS
CRX, sequence (O43186 whole entry): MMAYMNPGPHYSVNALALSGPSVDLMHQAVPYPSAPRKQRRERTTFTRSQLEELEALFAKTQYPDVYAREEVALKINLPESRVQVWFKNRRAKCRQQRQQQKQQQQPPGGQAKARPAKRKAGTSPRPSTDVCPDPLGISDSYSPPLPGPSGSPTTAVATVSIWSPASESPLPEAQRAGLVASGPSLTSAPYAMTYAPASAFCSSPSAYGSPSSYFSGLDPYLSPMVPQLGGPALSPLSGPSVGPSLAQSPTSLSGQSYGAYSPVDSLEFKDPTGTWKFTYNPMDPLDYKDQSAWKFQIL

In the case of ATGGTT, the binding signal in [1] was 1.34 fold enrichment (6-mer frequency, TF over GST control); in [2], 1.31 fold enrichment (6-mer frequency, TF over GST control); in [3], 1.25 fold enrichment (6-mer frequency, TF over GST control); in test [4], 1.33 fold enrichment (6-mer frequency, TF over GST control); in test [5] it was 1.32 fold enrichment (6-mer frequency, TF over GST control); in test [6], 1.42 fold enrichment (6-mer frequency, TF over GST control). In addition, the binding signal in [7] is 1.24 fold enrichment (6-mer frequency, TF over GST control); in [8] it was 1.38 fold enrichment (6-mer frequency, TF over GST control); in test [9], 1.17 fold enrichment (6-mer frequency, TF over GST control); in [10], 1.42 fold enrichment (6-mer frequency, TF over GST control); in test [11], 1.27 fold enrichment (6-mer frequency, TF over GST control); in test [12], 1.36 fold enrichment (6-mer frequency, TF over GST control). Further, the binding signal in [13] is 1.36 fold enrichment (6-mer frequency, TF over GST control); in test [14], 1.18 fold enrichment (6-mer frequency, TF over GST control); in test [15] it was 1.27 fold enrichment (6-mer frequency, TF over GST control); in test [16], 1.27 fold enrichment (6-mer frequency, TF over GST control); in test [17] it was 1.34 fold enrichment (6-mer frequency, TF over GST control); in test [18], 1.3 fold enrichment (6-mer frequency, TF over GST control).
